From PubChem BioAssay (Tox21)
“And” between values parts separate entries of the source, which are not always exact repeats. Equal entries are not always repeated. Records with an inconclusive call do not appear. A call without a number means that no potency is given here. The source made the active and inactive calls. The call rests on the fitted dose curve; in most records, active means well fitted cell-killing curve with a large enough effect in the repeat runs; inconclusive means weak or mixed curves, or effect the other way; inactive means no such curve, though single readings can be large or run the other way.

assay: qHTS assay to identify small molecule agonists of the estrogen receptor alpha (ER-alpha) signaling pathway in the presence of an antagonist - cell viability counter screen (AID 1259386); settings: VM7Luc4E2 viability, CellTiter-Fluor fluorescence, 22 h; series mostly up to 92.4 µM;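 further: cells exposed to compounds for 22 h at 37 °C before the viability read; nearly all actives have a fitted effect of over 30% in size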
Outline: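 Viability counter screen using VM7Luc4E2 (full-length ER-alpha, four ERE-luciferase). The cells were treated with compounds alongside ICI-182,780 10.0nM for 22hr, and live-cell protease fluorescence was quantified with CellTiter-Fluor.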
Potency means the concentration at half of the fitted maximal effect.

| Compound | Potency |
| --- | --- |
| O=C1CCCCCCCCCCC1 | inactive |
| CN1Cc2c(N)cccc2C(c2ccccc2)C1 (stereo not given) | inactive |
| COCN(COC)c1nc(N(COC)COC)nc(N(COC)COC)n1 | inactive |
| CC/C(C)=N/O | inactive |
| CC(=O)OCCC(C)C | inactive |
| C=C1C[C@]23C[C@@]1(O)CC[C@H]2[C@@]12C=C[C@H](O)[C@@](C)(C(=O)O1)[C@H]2[C@@H]3C(=O)O | inactive |
| COc1ccc2cc3[n+](cc2c1OC)CCc1cc2c(cc1-3)OCO2 | 27.5 µM (active) and 26.6 µM (active) |
| CC1=CC(=O)CC(C)(C)C1 | inactive |
| CC(O)CNCC(C)O (stereo not given) | inactive |
| CCCCCCC(=O)O | inactive |
| Cc1ccncc1 | inactive |
| CN1CCCC1=O | inactive |
| O=C1O[C@H]([C@H](O)CO)C(O)=C1O | inactive |
| CC/C=C(\C(=O)N[C@@H]1C(=O)N2C(C(=O)OCOC(=O)C(C)(C)C)=C(COC(N)=O)CS[C@H]12)c1csc(N)n1 | inactive |
| CCOC(=O)CC(=O)OCC | inactive |
| COc1cc(NC(=O)CC(C)=O)c(OC)cc1Cl | inactive |
| O=[N+]([O-])c1cc(C(F)(F)F)ccc1Cl | inactive |
| NCCNCCNCCN | inactive |
| CCCCC(CC)COC(=O)c1ccc(C(=O)OCC(CC)CCCC)cc1 (stereo not given) | inactive |
| CC1(C)[C@@H](O[C@H]2O[C@H](C(=O)O)[C@@H](O)[C@H](O)[C@H]2O[C@@H]2O[C@H](C(=O)O)[C@@H](O)[C@H](O)[C@H]2O)CC[C@]2(C)[C@H]3C(=O)C=C4[C@@H]5C[C@@](C)(C(=O)O)CC[C@]5(C)CC[C@@]4(C)[C@]3(C)CC[C@@H]12 | inactive |
